Sfp PPTase inh = Sfp phosphopantetheinyl transferase inhibition; 3.5% of 310,000 active; Potency, µM, without a hit: largest response in the series, negative = inhibition, most hits filed as inhibitors; Biochemical Sfp PPTase activity, qHTS; AID 1490; Q9F4F7;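 note: the enzyme is Sfp with the accession as filed and its product quenches rhodamine fluorescence; 0% = enzyme reaction without inhibitor and -100% = no enzyme wells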
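Fluorescence-quenching assay: 15 nM Sfp-PPTase preincubated 15 min at room temperature with compound, then 5 uM rhodamine-CoA and 12.5 uM BHQ-2-labelled YbbR peptide added. Fluorescence (ex 525/em 598 nm) read at start and after 30 min; difference gives rate.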
HP1b binding inh = blocks HP1-beta chromodomain binding to methylated histone tails. P83916. AlphaScreen HP1-beta / biotin-H3K9me3 peptide binding. Potency, µM (series often up to 114 µM), for the others: at the top dose activity change, negative = inhibition, most hits filed as inhibitors. 0.56% of 390,000 active; note: nearly all actives have a fitted effect of over 70% in size
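AlphaScreen: HP1-beta (50 nM) preformed 30 min with biotin-H3(1-18)K9me3 peptide (50 nM) in PBS pH 7.4, 0.01% Tween-20. Compound added for 30 min at RT, then streptavidin donor/nickel chelate acceptor beads (10 ug/mL) for 30 min.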
JMJD2A Tudor = JMJD2A Tudor domain (human) inhibition. O75164. AlphaScreen JMJD2A-Tudor / H3K4me3 peptide binding. Potency, µM (highest dose often 114 µM), without a hit: top-dose activity change, negative = inhibition, usual class: inhibitors. 4.4% of 390,000 active. AID 504339; note: % is set by controls: 0 for no effect and ±100 for the full control effect; nearly all actives have a fitted effect of over 50% in size
BAZ2B block = blocks human BAZ2B; Potency, µM (series often up to 114 µM), inactives show top-dose activity change, negative = inhibition, hits mostly inhibitors; 4.4% of 360,000 active; AID 504333; AlphaScreen BAZ2B-H3K14Ac peptide displacement; note: % is set by controls: 0 for no effect and ±100 for the full control effect; nearly all actives have a fitted effect of over 60% in size
Target sequence (Q9UIF8 whole entry, looked up): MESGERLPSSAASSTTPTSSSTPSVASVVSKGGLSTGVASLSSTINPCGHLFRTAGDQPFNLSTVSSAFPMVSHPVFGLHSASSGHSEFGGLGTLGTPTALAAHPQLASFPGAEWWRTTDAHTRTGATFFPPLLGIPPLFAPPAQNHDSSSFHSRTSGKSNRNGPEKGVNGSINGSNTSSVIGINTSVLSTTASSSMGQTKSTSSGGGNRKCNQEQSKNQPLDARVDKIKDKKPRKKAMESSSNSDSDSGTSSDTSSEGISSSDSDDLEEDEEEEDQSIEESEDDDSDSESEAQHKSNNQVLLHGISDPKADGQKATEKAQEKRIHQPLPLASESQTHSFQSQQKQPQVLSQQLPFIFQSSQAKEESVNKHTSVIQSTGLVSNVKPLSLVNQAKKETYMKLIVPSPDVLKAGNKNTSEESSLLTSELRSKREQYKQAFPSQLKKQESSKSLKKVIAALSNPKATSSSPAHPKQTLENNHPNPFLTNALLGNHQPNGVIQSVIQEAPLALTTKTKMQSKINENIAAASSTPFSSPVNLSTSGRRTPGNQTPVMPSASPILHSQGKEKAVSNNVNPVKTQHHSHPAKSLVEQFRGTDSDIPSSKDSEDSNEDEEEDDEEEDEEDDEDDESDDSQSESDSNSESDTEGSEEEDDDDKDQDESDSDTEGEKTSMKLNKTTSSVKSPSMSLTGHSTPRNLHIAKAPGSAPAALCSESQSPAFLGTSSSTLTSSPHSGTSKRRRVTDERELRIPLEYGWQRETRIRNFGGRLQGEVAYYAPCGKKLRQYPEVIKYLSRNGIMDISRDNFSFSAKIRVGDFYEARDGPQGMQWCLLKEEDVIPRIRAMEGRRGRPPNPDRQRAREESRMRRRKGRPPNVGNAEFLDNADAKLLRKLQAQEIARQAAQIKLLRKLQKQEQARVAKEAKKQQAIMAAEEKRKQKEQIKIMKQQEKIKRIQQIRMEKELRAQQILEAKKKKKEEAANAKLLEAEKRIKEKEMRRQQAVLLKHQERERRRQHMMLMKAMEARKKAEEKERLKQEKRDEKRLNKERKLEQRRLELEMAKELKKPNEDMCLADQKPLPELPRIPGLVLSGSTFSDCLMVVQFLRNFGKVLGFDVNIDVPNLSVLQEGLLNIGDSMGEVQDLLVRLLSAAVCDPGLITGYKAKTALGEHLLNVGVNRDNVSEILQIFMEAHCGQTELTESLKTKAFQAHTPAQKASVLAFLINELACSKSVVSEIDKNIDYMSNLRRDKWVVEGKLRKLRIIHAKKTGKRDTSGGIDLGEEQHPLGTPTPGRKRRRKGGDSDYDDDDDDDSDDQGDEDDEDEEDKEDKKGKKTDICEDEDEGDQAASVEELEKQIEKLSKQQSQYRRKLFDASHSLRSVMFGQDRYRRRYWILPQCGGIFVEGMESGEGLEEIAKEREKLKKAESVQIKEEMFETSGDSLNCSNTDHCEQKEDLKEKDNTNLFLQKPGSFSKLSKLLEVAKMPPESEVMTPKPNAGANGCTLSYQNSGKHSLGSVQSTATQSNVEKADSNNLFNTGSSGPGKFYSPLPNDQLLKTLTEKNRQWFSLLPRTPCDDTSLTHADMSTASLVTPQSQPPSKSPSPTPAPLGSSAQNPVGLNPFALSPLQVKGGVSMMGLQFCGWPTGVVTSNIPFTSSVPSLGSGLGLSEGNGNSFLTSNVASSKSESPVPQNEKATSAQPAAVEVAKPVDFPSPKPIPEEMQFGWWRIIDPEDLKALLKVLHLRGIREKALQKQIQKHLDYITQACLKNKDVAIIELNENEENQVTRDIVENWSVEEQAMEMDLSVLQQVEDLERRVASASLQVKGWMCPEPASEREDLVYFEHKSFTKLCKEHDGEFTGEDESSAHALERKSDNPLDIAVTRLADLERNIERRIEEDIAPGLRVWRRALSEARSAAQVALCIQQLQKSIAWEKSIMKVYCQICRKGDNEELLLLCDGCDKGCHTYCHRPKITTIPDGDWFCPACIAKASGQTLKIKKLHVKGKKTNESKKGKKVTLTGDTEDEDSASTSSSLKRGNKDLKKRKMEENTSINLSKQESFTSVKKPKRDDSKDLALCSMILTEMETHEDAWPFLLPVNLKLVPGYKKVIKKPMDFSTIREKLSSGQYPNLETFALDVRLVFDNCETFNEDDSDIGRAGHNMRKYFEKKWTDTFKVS
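Complex of BAZ2B and biotin-H3K14Ac (50 nM apiece) forms over 30 min at RT, then faces library compounds up to 110 uM for another 30 min; AlphaScreen beads added, 20 min dark incubation, luminescence read.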
G9a block = inhibitors of human histone lysine methyltransferase G9a; G9a H3K9 monomethylation, AlphaScreen, 2 h; Q96KQ7; 8.8% of 350,000 active; AID 504332; Potency, µM (top dose mostly 102 µM), for the others: at the top dose activity, negative = inhibition, hits mostly inhibitors; note: % is set by controls: 0 for no effect and ±100 for the full control effect; nearly all actives have a fitted effect of over 75% in size
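Quantitative HTS format: methyltransferase activity on a biotin-tagged H3K9 peptide is measured by AlphaScreen, using a rabbit anti-monomethyl-H3K9 antibody with streptavidin donor and anti-IgG acceptor beads. Final levels are 20 nM enzyme, 500 nM peptide, 20 uM SAM; 2 h RT.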
An asterisk follows results filed as active; ? = inconclusive; . = no result given; ! = not active in a repeat; [ ] = remark or other dose. Most compounds without a hit are left out; they make up all but 12% or so of the library. Calls come from the whole dose curve; as a rule, active = well fitted curve in the direction sought with a large enough effect; inconclusive = small, poorly fitted or top-dose-only effect, or another doubt; inactive = no such curve, though single readings can be large; an effect the other way counts as inactive or inconclusive. Potency is the fitted concentration of half-maximal effect.

SMILES	Sfp PPTase inh	HP1b binding inh	JMJD2A Tudor	BAZ2B block	G9a block
CC(OC(=O)Cn1[nH]c(=O)c2ccccc2c1=O)C(=O)Nc1cccc(Cl)c1 (stereo not drawn)	.	16%	-8%	26%	15%[2.33 µM]
Cc1cc(NC(=O)CN2CCCCC2)no1	-10%	?	?	56µM*	?
COc1ccc(-c2oc3cccnc3c2C#CC2(O)CCCCC2)cc1	79µM*	64%	-11%	-29%	28µM*
c1cc2c3c(cccc3c1)NC1(CCCC1)N2	.	-16%	?	.	.
Cc1ccc(C(=O)CCC(=O)Nc2ncccc2O)cc1	.	6%	?	79µM*	-47%
CCn1c(CNC(=O)c2cccc(C)c2)nnc1SCC(=O)NC1=NCCS1	7%	17%	-2%	-15%	-46%
CC(=O)c1ccc(Sc2ccccc2)c([N+](=O)[O-])c1	-1%	?	?	?	22µM*
CCCCn1c(=O)c(-[n+]2ccccc2)c([O-])c2ccccc21	14µM*	49%	-5%	?	8.9µM*
Cc1ccc(CNc2nc3c([nH]2)c(=O)n(C)c(=O)n3C)cc1	-9%	12%	-12%	6%	45µM*
CCOC(=O)c1sc2nc3c(SCC(=O)O)cc(C(=O)c4cc(F)ccc4O)cn3c(=O)c2c1C	?	?	40µM*	35µM*	79µM*
CCNc1nc(NCC)nc(NC(N)=S)n1	-7%	16%	-8%	-5%	25µM*
COC(=O)CC1=NN(c2ccc(OC)cc2)C(=O)/C1=C\c1ccc(Cl)cc1	6%	?	?	50µM*	20µM*
O=C(NCCCN1CCOCC1)C1CCN(S(=O)(=O)c2ccccc2)CC1	.	17%	-3%	13%	8%
COc1ccccc1N1CCN(c2nc(N)c(C#N)c(CC#N)c2C#N)CC1	-17%	18%	?	-34%	50µM*
COc1cccc(CN2C(=O)CN(C3CCCCC3)C(=O)C2c2ccc(OC)c(OC)c2)c1 (stereo not drawn)	.	9%	-14%	-3%	4%[59 µM]
FC(F)(F)c1cccc(NC(=S)Nc2cccc(NC(=S)Nc3cccc(C(F)(F)F)c3)n2)c1	20µM*	?	?	?	.
N#C/C(=C/c1cn(CC(=O)O)c2ccccc12)C(=O)NCc1ccccc1	11%	34%	-4%	?	56µM*
CCOC(=O)C(=CNc1ccc(C(F)(F)F)cc1Cl)C(=O)OCC	1%	97%	59%	24%	121%
COc1ccc(CC(=O)Nc2ccccc2N2CCCC2)cc1	-3%	7%	-36%	?	.
C=C1c2cccc(C(F)(F)F)c2O[C@H](C(=O)OCC)C1OC (mixture of isomers)	1%	.	.	.	34%
Brc1ccccc1OCCCCn1cnc2ccccc21	4%	26%	-7%	-23%	2%[12.7 µM]
C#CCOCCOCCOCCNc1nc(N2CCN(C(=O)[C@H](CCCCN)n3cc(CCC(=O)O)nn3)CC2)nc(N2CCN(C(=O)[C@H](Cc3ccc(O)cc3)n3cc(CCO)nn3)CC2)n1	.	17%	-14%	.	.
CC(C)CCNc1nc(Nc2ccccc2)c2cnn(C)c2n1	.	4%	?	-22%	-2%[59 µM]
COc1ccc(-c2cc(C(F)(F)F)nc(SCCC(=O)Nc3cccc(O)c3)n2)cc1	.	27%	-22%	-5%	-1%[59 µM]
CCn1cc(C(=O)N2CCN(c3cccc(Cl)c3)CC2)c(=O)c2cc(S(=O)(=O)N3CCCCC3)ccc21	.	-7%	-24%	.	-14%[59 µM]
SMILES	Sfp PPTase inh	HP1b binding inh	JMJD2A Tudor	BAZ2B block	G9a block
CO[C@H]1C=CO[C@@]2(C)Oc3c(C)c(O)c4c(O)c(c5c(nc6cc(C)ccn65)c4c3C2=O)NC(=O)C(C)=CC=C[C@H](C)[C@H](O)[C@@H](C)[C@@H](O)[C@@H](C)[C@H](OC(C)=O)[C@@H]1C	8%	.	.	?	-7%[59 µM]
O=C1/C(=C/c2ccc([N+](=O)[O-])cc2)C=C(c2ccccc2)N1c1ccccc1	-2%	-5%	-26%	-26%	?
Cc1ccc(N2/C(=N/c3nc(C)cc(C)n3)NC(=O)CC2C(=O)O)cc1 (stereo not drawn)	13%	17%	1%	11%	-9%
CC(=O)N1c2ccc(S(=O)(=O)N3CCCCCC3)cc2CC1C(=O)NCc1cccc(C)c1 (stereo not drawn)	.	32%	1%	-9%	0%[12.7 µM]
COc1cccc(-c2ccc3ncnc(N4CCN(C)CC4)c3c2)c1	18%	.	.	.	3%[0.501 µM]
O=[N+]([O-])c1ccc(CSc2ccc(S(=O)(=O)N3CCOCC3)cn2)cc1	.	7%	-23%	-27%	20µM*
CS(=O)(=O)c1nc(-c2ccc(F)cc2)cc(C(F)(F)F)n1	?	64%	-10%	-3%	45µM*
CCOc1ccccc1C1NC(=O)c2ccccc2N1 (stereo not drawn)	.	25%	-7%	.	.
Brc1cc2c(cc1Br)OCCOCCOCCOCCO2	8%	-22%	8.9µM*	-24%	24%
O=C(OCCNC(=O)c1cc2ccccc2oc1=O)c1cccnc1	17%	39%	-1%	-8%	?
O=C(CSc1nnc(C2CC2)n1-c1ccccc1)Nc1ccc(N2CCOCC2)cc1	-7%	26%	-12%	-30%	56µM*
CCC(C)NC(=O)C1CCN(C(=O)c2cc3sccc3n2Cc2ccc(Cl)cc2)CC1 (stereo not drawn)	.	49%	8%	-1%	-3%[59 µM]
Cc1cccn2c(=O)cc(CSc3nnc(NC(=O)COc4ccccc4)s3)nc12	.	36%[57 µM]	56µM*	28µM*	-27%[12.7 µM]
COc1ccc(-c2cc(C(=O)N3CCCCCC3)c3ccccc3n2)c(OC)c1	40µM*	18%	-28%	-34%	40µM*
Cc1ccc2cc(CN(Cc3ccco3)S(=O)(=O)c3c(C)ccc4nsnc34)c(=O)[nH]c2c1	16µM*	-12%	?	?	?
COc1cccc(Cc2nc3ccccc3nc2SCC(=O)Nc2cccc(C)c2)c1	.	32%[57 µM]	-12%	-1%	3%[59 µM]
O=C(Nc1ccc([N+](=O)[O-])cc1)c1nc[nH]c1C(=O)NC1CCCCC1	4%	20%	-21%	50µM*	20%[59 µM]
O=S(=O)(/N=C(/Nc1cccnc1Cl)c1ccccc1)c1ccccc1	.	29%	-12%	.	.
COc1ccc(OC)c(NC(=O)c2csc(Cl)c2OC)c1	-11%	40%	-8%	4%	18%
C#CCOCCOCCOCCNc1nc(N2CCN(C(=O)C([C@@H](C)CC)n3cc(C(N)CC(C)C)nn3)CC2)nc(N2CCN(C(=O)[C@H](CCC(=O)O)n3cc(C(N)Cc4ccc(O)cc4)nn3)CC2)n1 (stereo partly drawn)	14%	55%	79µM*	?	?
Oc1c(Br)cc(Br)cc1CNc1ccc(F)cc1	-27%	-16%	?	40µM*	45µM*

Assay outcomes from PubChem.
